The structures appear in SMILES notation. A number with no mark means an inactive call. Active and inactive are the calls of the source.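 Rule for the calls: active = normalized viability below 100% at a tested concentration; inactive = the rest.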

The nature of the first experiment: drug combination growth inhibition, ovarian cancer – cell-based, oncology-focused library, rucaparib conditional, profiling panel (AID 1508598). To be noted: patient-derived ovarian cancer cells, CellTiter-Glo viability, 144 h; at 0.0781 µM; OCI-P5x cells; without rucaparib; active compounds read low. In general terms: Cellular ATP, detected with luciferase, serves as a proxy for viable cell number.
Consider `COc1cccc2c1C(=O)c1c(O)c3c(c(O)c1C2=O)C[C@@](O)(C(C)=O)C[C@H]3O[C@H]1C[C@H](N)[C@H](O)[C@H](C)O1`, for which the viability was 26.5% (active).

For `CCOc1ccc(Cc2cc([C@@H]3O[C@H](CO)[C@@H](O)[C@H](O)[C@@H]3O)ccc2Cl)cc1`, the viability is 106%. Same read-out and setting: the same measure for `CC(=O)[C@]1(O)Cc2c(O)c3c(c(O)c2[C@H](O[C@H]2C[C@H](N)[C@H](O)[C@H](C)O2)C1)C(=O)c1ccccc1C3=O`: 12.2% (active). Still for that read-out and setting: the result for `CCC1=CC2CN(C1)Cc1c([nH]c3ccccc13)[C@@](C(=O)OC)(c1cc3c(cc1OC)N(C)[C@H]1[C@@](O)(C(=O)OC)[C@H](OC(C)=O)[C@]4(CC)C=CCN5CC[C@@]31[C@H]54)C2` (some centres not stated) reads 13.6% (active); that for `CC(=O)O[C@H]1C(=O)[C@@]2(C)C([C@H](OC(=O)c3ccccc3)[C@]3(O)C[C@H](OC(=O)[C@H](O)[C@@H](NC(=O)c4ccccc4)c4ccccc4)C(C)=C1C3(C)C)[C@]1(OC(C)=O)CO[C@@H]1C[C@H]2O` (some centres not stated), 17.4% (active). The same measure, in the same setting: the same measure for `CO[C@H]1C[C@H]2CC[C@@H](C)[C@@](O)(O2)C(=O)C(=O)N2CCCC[C@H]2C(=O)O[C@H]([C@H](C)C[C@@H]2CC[C@H](OC(=O)C(C)(CO)CO)[C@H](OC)C2)CC(=O)[C@H](C)/C=C(\C)[C@@H](O)[C@@H](OC)C(=O)[C@H](C)C[C@H](C)/C=C/C=C/C=C/1C`: 56.6% (active); for `CO[C@H]1/C=C\C=C(\C)C(=O)NC2=CC(=O)C(NCCN(C)C)=C(C[C@@H](C)C[C@H](OC)[C@H](O)[C@@H](C)/C=C(\C)[C@@H]1OC(N)=O)C2=O`: 9.22% (active); for `CC(C)(C(=O)NCC(F)(F)C(F)(F)F)C(=O)N[C@H]1C(=O)Nc2ccccc2-c2ccccc21`: 91.6% (active). `CC1(C)O[C@@H]2C[C@H]3[C@@H]4CCC5=CC(=O)C=C[C@]5(C)[C@]4(F)[C@H](O)C[C@]3(C)[C@@]2(C(=O)CO)O1`: the viability is 110%.

Staying with this experiment, now noted: patient-derived ovarian cancer cells, CellTiter-Glo viability, 144 h; at 0.313 µM; OCI-C5x cells; with rucaparib 10 µM; active compounds read low; 100% = cells with rucaparib alone.
As for `N[C@@H]1CCCN(c2c(/C=C3\SC(=O)NC3=O)cccc2-c2ccccc2)C1`, the viability is 105%.

Turning to `C[C@@H]1C[C@H]2[C@@H]3CCC4=CC(=O)C=C[C@]4(C)[C@]3(F)[C@H](O)C[C@]2(C)[C@]1(O)C(=O)CO`, the viability was 111%. As for `Cc1cc2c(C(=O)NC[C@H](C)c3ccccc3)c(O)c(O)cc2c(O)c1-c1c(C)cc2c(C(=O)NC[C@H](C)c3ccccc3)c(O)c(O)cc2c1O`, the viability was 119%. As to `Nc1nc(F)nc2c1ncn2[C@H]1O[C@H](CO)[C@@H](O)[C@@H]1O`, the viability was 89.3% (active).

Take `COc1cccc2c1C(=O)c1c(O)c3c(c(O)c1C2=O)C[C@@](O)(C(=O)CO)C[C@H]3O[C@H]1C[C@H](N)[C@@H](O)[C@H](C)O1`: the viability was 37.5% (active). As for `C=C1/C(=C/C=C2\CCC[C@@]3(C)[C@H]2CC[C@H]3[C@H](C)/C=C/[C@@H](C)C(C)C)C[C@H](O)C[C@@H]1O`, the viability is 96.7% (active). On to `CO[C@H]1C[C@H]2CC[C@@H](C)[C@@](O)(O2)C(=O)C(=O)N2CCCC[C@H]2C(=O)O[C@H]([C@H](C)C[C@@H]2CC[C@H](OP(C)(C)=O)[C@H](OC)C2)CC(=O)[C@H](C)/C=C(\C)[C@@H](O)[C@@H](OC)C(=O)[C@H](C)C[C@H](C)/C=C/C=C/C=C/1C`, for which the viability was 108%. Same read-out and setting: the result for `C=CCNC1=C2C[C@@H](C)C[C@H](OC)[C@H](O)[C@@H](C)/C=C(\C)[C@H](OC(N)=O)[C@@H](OC)/C=C\C=C(\C)C(=O)NC(=CC1=O)C2=O` reads 104%.

In the case of `CC[C@]1(O)C[C@@H]2CN(CCc3c([nH]c4ccccc34)[C@@](C(=O)OC)(c3cc4c(cc3OC)N(C=O)[C@@H]3C45CCN4CC=C[C@](CC)([C@H]45)[C@H](OC(C)=O)[C@]3(O)C(=O)OC)C2)C1` (some centres not stated), the viability is 42.3% (active). In the case of `COc1cccc2c1C(=O)c1c(O)c3c(c(O)c1C2=O)C[C@@](O)(C(C)=O)C[C@H]3O[C@H]1C[C@H](N)[C@H](O)[C@H](C)O1`, the viability is 101%.

As for `CCOc1ccc(Cc2cc([C@@H]3O[C@H](CO)[C@@H](O)[C@H](O)[C@@H]3O)ccc2Cl)cc1`, the viability is 112%.

Turning to `CC(=O)[C@]1(O)Cc2c(O)c3c(c(O)c2[C@H](O[C@H]2C[C@H](N)[C@H](O)[C@H](C)O2)C1)C(=O)c1ccccc1C3=O`, the viability was 3.18% (active). Still for that read-out and setting: the same measure for `CCC1=CC2CN(C1)Cc1c([nH]c3ccccc13)[C@@](C(=O)OC)(c1cc3c(cc1OC)N(C)[C@H]1[C@@](O)(C(=O)OC)[C@H](OC(C)=O)[C@]4(CC)C=CCN5CC[C@@]31[C@H]54)C2` (some centres not stated): 33.8% (active).

Usually viability stands for a read-out of living cells in per cent, often relative to untreated cells.

The record behind these values is PubChem BioAssay.
